# The supplement of paper PMC5373622, “Screening for AMPA receptor auxiliary subunit specific modulators” (PLoS ONE, 2017)
# Tested on: GRIA2
# Assay: glutamate-evoked VSD slope (GluSlope), % of maximal glutamate response; higher = potentiation (PAM), active = hit call of the paper
# Details: 10 µM; glutamate: EC50 (3-4 uM); clone: A2R-stg (HEK293 GluA2flip(R) + stargazin)
# Protocol: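 lower means inhibition (NAM); Primary voltage-sensitive dye (FLIPR Blue) screen on TetON HEK293 cells expressing GluA2flip(R) with stargazin (A2R-stg). Compound at 10 uM was preincubated for 290 s, then about EC50 glutamate (3-4 uM) was added; fluorescence was read on an FDSS at 1 Hz. GluSlope is expressed as % of the mean maximal-glutamate (1 mM) slope after vehicle subtraction. Hits deviated more than 3 SD from the plate EC50-glutamate wells. One well per compound.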
row,SMILES,glutamate-evoked VSD slope
1,Cc1ccccc1OCC(=O)Nc1cc(C(=O)N2CCCC2)cn(C)c1=O,58.2% (inactive)
2,Cc1ccc(-n2nc3c(c2-n2cccc2)CN(C(=O)c2cnccn2)C3)cc1C,61.4% (inactive)
